Experimental findings from ChEMBL document CHEMBL1961873, “Compounds: GSK PKIS; Assays: Nanosyn kinase panel” (2012) are described below.

Assay [1] addresses T1, Ephrin type-B receptor 2 (Homo sapiens) (UniProt P29323).
T1 sequence (whole entry): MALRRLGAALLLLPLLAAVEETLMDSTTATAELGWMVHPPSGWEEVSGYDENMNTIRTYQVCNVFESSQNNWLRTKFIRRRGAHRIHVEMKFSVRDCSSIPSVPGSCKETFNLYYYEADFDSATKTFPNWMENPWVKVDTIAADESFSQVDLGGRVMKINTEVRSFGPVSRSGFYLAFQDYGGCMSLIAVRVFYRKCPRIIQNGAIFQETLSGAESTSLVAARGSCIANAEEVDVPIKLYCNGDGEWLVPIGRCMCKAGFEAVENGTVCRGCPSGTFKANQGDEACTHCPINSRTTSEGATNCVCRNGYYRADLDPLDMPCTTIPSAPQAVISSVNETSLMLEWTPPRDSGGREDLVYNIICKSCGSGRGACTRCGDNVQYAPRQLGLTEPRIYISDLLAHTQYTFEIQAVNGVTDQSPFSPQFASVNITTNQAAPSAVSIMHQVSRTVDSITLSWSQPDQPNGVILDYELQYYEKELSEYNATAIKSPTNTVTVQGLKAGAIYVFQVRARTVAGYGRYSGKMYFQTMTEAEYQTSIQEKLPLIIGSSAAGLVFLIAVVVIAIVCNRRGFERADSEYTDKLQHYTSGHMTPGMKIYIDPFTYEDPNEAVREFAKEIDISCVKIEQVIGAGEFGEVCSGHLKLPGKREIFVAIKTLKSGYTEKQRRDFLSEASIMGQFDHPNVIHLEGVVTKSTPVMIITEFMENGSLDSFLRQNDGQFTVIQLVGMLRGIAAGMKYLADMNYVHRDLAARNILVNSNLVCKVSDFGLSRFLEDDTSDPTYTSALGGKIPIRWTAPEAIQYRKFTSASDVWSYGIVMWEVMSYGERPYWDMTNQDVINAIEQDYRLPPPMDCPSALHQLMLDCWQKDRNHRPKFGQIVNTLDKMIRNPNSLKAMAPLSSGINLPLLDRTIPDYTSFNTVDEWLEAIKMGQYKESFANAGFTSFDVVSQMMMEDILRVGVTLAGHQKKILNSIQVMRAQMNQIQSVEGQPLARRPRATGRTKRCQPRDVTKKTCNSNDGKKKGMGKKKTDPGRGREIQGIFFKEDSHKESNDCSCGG
The settings on record: at 1 µM.

Assay [2] has as its target T2, Ephrin type-B receptor 3 (Homo sapiens) (UniProt P54753).
T2 sequence (whole entry): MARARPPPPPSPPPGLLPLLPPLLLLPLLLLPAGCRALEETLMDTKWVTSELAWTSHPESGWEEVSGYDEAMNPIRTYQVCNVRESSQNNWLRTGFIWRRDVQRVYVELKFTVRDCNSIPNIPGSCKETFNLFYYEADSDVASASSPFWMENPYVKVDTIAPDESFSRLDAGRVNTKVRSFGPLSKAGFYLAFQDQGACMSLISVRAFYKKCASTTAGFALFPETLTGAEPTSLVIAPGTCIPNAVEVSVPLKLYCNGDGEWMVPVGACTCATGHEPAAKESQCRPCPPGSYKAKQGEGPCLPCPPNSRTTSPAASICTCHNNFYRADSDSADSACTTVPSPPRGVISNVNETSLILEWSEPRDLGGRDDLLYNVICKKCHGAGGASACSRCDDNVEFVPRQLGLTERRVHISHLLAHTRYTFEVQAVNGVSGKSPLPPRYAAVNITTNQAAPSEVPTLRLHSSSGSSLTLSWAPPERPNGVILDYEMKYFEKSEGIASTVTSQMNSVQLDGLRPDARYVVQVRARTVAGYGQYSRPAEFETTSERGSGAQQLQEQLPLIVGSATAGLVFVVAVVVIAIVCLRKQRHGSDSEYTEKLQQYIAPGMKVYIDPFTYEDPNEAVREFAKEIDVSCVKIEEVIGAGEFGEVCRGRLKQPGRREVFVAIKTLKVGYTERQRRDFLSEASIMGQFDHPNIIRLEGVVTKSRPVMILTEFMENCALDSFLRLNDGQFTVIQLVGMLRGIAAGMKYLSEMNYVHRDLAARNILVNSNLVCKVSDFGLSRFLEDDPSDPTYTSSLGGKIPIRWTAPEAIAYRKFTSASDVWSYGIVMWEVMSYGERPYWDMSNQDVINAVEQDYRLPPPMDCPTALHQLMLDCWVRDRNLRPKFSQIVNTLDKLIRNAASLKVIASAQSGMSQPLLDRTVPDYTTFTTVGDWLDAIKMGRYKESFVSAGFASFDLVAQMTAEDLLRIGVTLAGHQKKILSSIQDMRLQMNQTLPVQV
The settings on record: at 0.1 µM.

In assay [3] the target is T2, Ephrin type-B receptor 3 (Homo sapiens). The settings on record: at 1 µM.
Assay [4] has as its target T3, Ephrin type-B receptor 4 (Homo sapiens) (UniProt P54760).
T3 sequence (whole entry): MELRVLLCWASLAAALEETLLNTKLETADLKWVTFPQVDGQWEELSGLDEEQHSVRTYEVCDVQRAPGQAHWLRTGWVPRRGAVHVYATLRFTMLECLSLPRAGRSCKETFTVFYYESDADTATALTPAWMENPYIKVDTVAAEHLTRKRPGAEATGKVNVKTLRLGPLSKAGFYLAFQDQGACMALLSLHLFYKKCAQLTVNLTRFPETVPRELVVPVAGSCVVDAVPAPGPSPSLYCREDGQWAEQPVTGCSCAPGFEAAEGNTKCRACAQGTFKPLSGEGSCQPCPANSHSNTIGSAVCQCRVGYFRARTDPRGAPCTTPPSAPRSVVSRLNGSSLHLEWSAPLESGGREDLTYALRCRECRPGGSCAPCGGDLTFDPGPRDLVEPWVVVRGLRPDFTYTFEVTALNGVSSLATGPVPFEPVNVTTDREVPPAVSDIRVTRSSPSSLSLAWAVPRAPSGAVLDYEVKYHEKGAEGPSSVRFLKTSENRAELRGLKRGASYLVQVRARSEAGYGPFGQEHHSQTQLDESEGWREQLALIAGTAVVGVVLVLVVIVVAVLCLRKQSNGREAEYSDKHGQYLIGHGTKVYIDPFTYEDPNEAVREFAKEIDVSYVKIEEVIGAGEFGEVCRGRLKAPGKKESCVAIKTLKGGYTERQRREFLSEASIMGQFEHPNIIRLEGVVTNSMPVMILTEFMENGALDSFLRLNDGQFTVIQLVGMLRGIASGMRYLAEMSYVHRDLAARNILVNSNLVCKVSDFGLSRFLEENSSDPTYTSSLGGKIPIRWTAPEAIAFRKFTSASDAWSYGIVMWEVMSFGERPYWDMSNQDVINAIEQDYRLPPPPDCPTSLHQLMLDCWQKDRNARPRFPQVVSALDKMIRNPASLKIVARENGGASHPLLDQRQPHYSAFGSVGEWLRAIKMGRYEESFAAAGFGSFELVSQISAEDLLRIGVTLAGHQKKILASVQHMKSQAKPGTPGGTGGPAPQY
The settings on record: at 0.1 µM.

Assay [5] has as its target T3, Ephrin type-B receptor 4 (Homo sapiens). As to conditions: at 1 µM.
The target of assay [6] is Receptor tyrosine-protein kinase erbB-2 (Homo sapiens) (UniProt P04626). The settings on record: at 0.1 µM.
Assay [7] has the same target. The settings on record: at 1 µM.
Assay [8] deals with Receptor tyrosine-protein kinase erbB-4 (Homo sapiens) (UniProt Q15303). As to conditions: at 0.1 µM.
Assay [9] shares this target. As to conditions: at 1 µM.
Assay [10] has as its target Tyrosine-protein kinase Fer (Homo sapiens) (UniProt P16591). As to conditions: at 0.1 µM.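 Further: reported figures are averaged percent inhibition of FER.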

One may read the inhibition as the relative decrease from the control value, in per cent.

Sequence of Receptor tyrosine-protein kinase erbB-2 (Homo sapiens) (P04626 whole entry): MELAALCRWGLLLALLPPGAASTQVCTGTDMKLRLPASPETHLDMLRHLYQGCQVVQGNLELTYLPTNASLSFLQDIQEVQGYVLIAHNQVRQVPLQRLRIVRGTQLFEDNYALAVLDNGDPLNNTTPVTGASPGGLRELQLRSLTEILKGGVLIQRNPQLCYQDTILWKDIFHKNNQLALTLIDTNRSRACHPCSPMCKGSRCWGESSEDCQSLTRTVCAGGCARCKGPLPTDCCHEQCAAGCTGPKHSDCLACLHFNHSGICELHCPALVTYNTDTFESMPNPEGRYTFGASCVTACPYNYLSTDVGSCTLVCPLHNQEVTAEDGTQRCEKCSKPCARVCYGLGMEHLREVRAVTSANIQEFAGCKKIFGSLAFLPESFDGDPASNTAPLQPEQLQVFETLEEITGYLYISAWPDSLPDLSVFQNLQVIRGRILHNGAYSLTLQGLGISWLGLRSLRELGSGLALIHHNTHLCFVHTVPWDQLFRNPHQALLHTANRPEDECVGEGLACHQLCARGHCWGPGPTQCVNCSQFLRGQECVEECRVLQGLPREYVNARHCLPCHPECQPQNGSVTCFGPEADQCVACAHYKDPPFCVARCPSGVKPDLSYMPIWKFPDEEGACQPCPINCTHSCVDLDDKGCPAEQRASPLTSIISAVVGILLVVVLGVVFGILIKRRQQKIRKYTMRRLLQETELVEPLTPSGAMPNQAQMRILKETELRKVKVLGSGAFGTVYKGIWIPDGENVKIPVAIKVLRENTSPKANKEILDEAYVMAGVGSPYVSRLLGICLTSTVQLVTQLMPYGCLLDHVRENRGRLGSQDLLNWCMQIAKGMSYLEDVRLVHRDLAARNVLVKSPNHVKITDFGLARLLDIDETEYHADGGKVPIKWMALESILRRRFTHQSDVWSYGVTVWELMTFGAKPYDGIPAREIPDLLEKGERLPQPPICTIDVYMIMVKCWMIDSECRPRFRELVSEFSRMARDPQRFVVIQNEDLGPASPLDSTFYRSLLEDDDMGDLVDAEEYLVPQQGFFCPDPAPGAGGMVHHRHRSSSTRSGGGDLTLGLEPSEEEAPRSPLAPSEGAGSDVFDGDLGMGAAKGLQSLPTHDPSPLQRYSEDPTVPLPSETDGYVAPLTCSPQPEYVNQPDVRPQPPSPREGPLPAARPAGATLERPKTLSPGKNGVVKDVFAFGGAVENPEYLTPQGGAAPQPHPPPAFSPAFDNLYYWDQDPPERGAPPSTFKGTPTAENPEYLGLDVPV
Sequence of Receptor tyrosine-protein kinase erbB-4 (Homo sapiens) (Q15303 whole entry): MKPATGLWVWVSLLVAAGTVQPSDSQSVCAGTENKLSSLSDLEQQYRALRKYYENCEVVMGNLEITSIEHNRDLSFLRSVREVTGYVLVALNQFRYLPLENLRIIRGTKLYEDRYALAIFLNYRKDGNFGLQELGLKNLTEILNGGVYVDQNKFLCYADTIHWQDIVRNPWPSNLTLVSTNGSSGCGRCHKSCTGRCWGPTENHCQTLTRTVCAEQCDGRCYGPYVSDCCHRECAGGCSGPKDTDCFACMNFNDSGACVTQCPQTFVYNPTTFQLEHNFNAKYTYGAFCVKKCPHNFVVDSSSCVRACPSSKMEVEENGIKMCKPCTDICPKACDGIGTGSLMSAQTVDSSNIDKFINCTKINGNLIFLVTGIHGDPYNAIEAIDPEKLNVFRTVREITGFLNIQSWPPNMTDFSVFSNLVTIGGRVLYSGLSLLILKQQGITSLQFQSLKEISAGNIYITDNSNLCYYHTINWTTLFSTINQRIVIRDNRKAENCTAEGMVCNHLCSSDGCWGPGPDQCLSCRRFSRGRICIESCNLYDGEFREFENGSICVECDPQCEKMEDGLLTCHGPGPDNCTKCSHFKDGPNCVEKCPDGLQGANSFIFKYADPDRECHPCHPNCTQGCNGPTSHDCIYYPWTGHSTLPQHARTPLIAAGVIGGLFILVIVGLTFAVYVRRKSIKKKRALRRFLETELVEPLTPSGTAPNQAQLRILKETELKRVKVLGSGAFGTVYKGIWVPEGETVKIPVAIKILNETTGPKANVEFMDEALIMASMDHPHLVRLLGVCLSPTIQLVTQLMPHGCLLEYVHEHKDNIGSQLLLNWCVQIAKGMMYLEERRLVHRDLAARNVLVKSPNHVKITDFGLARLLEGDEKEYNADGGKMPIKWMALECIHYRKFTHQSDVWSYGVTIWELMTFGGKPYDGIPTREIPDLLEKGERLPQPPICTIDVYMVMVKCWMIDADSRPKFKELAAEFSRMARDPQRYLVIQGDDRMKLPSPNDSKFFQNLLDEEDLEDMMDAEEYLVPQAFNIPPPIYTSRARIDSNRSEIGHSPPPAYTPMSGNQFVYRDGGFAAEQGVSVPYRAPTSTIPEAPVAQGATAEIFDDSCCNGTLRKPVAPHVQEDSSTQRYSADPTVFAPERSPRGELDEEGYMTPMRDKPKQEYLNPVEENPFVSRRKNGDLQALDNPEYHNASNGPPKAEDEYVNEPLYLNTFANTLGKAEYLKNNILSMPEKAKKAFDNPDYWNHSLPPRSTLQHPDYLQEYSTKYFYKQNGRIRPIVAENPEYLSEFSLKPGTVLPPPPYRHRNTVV
Sequence of Tyrosine-protein kinase Fer (Homo sapiens) (P16591 whole entry, looked up): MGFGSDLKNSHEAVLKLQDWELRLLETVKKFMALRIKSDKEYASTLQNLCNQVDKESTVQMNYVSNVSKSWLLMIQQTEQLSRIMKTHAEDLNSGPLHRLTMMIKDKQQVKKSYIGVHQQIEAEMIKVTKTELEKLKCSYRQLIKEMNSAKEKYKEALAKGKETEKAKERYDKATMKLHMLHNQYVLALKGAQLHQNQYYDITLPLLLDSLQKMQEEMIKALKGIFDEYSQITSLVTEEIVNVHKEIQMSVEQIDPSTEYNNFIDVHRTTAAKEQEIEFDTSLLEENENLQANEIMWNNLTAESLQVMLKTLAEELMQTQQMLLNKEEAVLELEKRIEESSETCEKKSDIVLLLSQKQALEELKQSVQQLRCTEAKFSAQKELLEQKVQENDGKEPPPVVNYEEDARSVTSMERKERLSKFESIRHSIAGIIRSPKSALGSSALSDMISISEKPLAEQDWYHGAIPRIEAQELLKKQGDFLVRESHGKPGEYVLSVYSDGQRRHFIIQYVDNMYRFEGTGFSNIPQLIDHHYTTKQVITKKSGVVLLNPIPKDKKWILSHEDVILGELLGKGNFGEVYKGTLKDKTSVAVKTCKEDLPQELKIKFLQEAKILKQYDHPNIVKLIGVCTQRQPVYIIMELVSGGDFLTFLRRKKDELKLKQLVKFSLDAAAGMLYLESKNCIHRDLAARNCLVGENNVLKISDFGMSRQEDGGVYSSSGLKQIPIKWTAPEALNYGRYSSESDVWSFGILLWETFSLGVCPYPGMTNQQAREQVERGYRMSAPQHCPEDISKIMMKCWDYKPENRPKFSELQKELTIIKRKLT

For the molecule `Fc1cccc(COc2ccc(Nc3ncnc4sc(-c5cccs5)cc34)cc2Cl)c1`, the inhibition was 2.33% in assay [1]; 0.38% in [2]; 2.19% in assay [3]; 1.37% in assay [4]; 1.29% in assay [5]; 1.07% in [6]. Further, the inhibition in assay [7] stood at 3.46%; in assay [8], 5.25%; in assay [9] it was 31.8%; in assay [10], 5.4%.

With `CCn1c(-c2nonc2N)nc2cnc(Oc3cccc(NC(=O)c4ccc(OCCN5CCOCC5)cc4)c3)cc21`, the inhibition in [1] was found to be 6.97%; in assay [2], 6.88%; in [3] it was 5.06%; in assay [4], 3.21%; in [5], 3.05%; in assay [6] it was 4.69%. Besides, the inhibition amounted to 2% in assay [7], 5.15% in assay [8], 10.4% in [9] and 3.9% in assay [10].

As for `Cc1cc(O)cc(C)c1/C=C/c1cncc(-c2nn[nH]n2)c1`, the inhibition in assay [1] was 61.5%; in assay [2], -0.26%; in assay [3], 5.69%; in [4] it was 3.89%; in [5], 46.2%; in [6], 1.86%. The inhibition came to 0.56% in assay [7], 12.1% in assay [8], 36.7% in [9] and 4.18% in assay [10].

For the molecule `COc1cc2ncn(-c3cc(OCc4ccccc4C(F)(F)F)c(C(N)=O)s3)c2cc1OC`, the inhibition in [1] was found to be 17.3%; in [2], 1.32%; in assay [3], 0.77%; in [4], 0.05%; in assay [5], 1.61%; in assay [6] it was 3.56%. The inhibition in assay [7] was found to be 4.42%; in assay [8], 3.59%; in [9], 11.8%; in assay [10], 3.4%.

Turning to `c1cnn2ncc(-c3ccnc(Nc4ccc5c(c4)OCCO5)n3)c2c1`, the inhibition in assay [1] amounted to 29.4%; in [2], 3.36%; in assay [3], 6.8%; in assay [4], 3.69%; in assay [5], 12.5%; in assay [6], 1.94%. In addition, the inhibition is 2.67% in assay [7], 8.29% in assay [8], 12.4% in assay [9] and 10.7% in assay [10].

For `CC1=C(C(=O)Nc2ccc3[nH]ncc3c2)C(c2ccc3ccccc3c2)CC(=O)N1` (centres undefined), the inhibition in assay [1] came to 8.42%; in assay [2], 4.2%; in assay [3] it was 4.54%; in assay [4], 3.21%; in assay [5] it was 3.76%; in assay [6], 0.89%. Besides, the inhibition in assay [7] amounted to 2.88%; in assay [8], 12.7%; in assay [9], 39.6%; in assay [10] it was 2.1%.

`CS(=O)(=O)CCN(CC#N)Cc1ccc(-c2ccc3ncnc(Nc4ccc(OCc5cccc(F)c5)c(Cl)c4)c3c2)o1`: the inhibition is 4.79% in assay [1]; -1.45% in [2]; -0.8% in assay [3]; -2.59% in assay [4]; -3.31% in assay [5]; 12.4% in assay [6]. Moreover, the inhibition in assay [7] was 66.7%; in [8] it was 33.6%; in [9], 73.8%; in assay [10], -0.11%.

For `CS(=O)(=O)Nc1ccc(N/C=C2\C(=O)Nc3ccccc32)cc1`, the inhibition was 0.55% in [1]; -5.53% in assay [2]; -3.88% in assay [3]; 0.19% in [4]; -0.64% in [5]; -3.57% in assay [6]. In addition, the inhibition in [7] is -1.76%; in [9] it was -9.44%; in assay [10], 1.8%.

`Nc1nc(-c2ccc3c(c2)C(=Cc2cc(Br)c(O)c(Br)c2)C(=O)N3)cs1`: the inhibition is -1.17% in [1]; -1.61% in [2]; -4.71% in assay [3]; -0.3% in assay [4]; -2.45% in [5]; -4.27% in [6]. Besides, the inhibition in assay [7] is 2.84%; in [8], -6.34%; in assay [9], -0.4%; in [10], 5.18%.
